According to PubChem BioAssay (EPA / NIEHS):
Where “and” joins values, the source holds several entries; their conditions need not be identical. Equal values may be shown once. Records with an inconclusive call do not appear. Calls of active or inactive are those of the source. The calls were made as follows, unless noted: active = hit-call score of the fitted dose curve at least 0.9, where 1 is the maximum; inconclusive = response in the unintended direction; inactive = score below 0.9.

How the values were obtained:
[1] = target: Steroid hormone receptor ERR1 (Homo sapiens) (UniProt P11474); experiment: ATG_ERRa_TRANS: Attagene TRANS-FACTORIAL HepG2 Assay for human Estrogen-Related Receptor alpha (ERRa) (AID 2282971); conditions: HepG2 Attagene TRANS reporter, ERRa transactivation
How it was run: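 HepG2 cells transiently transfected with multiplexed GAL4-UAS reporter units reading chimeric ERRa-Gal4 activity; 24 h compound exposure. Reporter mRNA measured by RT-PCR, 6-FAM labelling, HpaI digest and capillary electrophoresis; gain of signal fitted versus DMSO baseline.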

[2] = ATG_M_19_TRANS: Attagene TRANS-FACTORIAL HepG2 Assay for M19 Transcription Factor (Internal Marker) (AID 2282974); conditions: HepG2 Attagene TRANS-FACTORIAL M19 internal marker reporter
How it was run: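 Fluorescence of 6-FAM-labelled reporter cDNA fragments, separated by capillary electrophoresis, served as the readout. These derived from HepG2 cells carrying transfected GAL4-UAS reporter units after 24 h dosing, with DMSO as negative control.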

[3] = target: Estrogen-related receptor gamma (Homo sapiens) (UniProt P62508); experiment: ATG_ERRg_TRANS: Attagene TRANS-FACTORIAL HepG2 Assay for human Estrogen-Related Receptor gamma (ERRg) (AID 2282977); conditions: HepG2 Attagene TRANS reporter, ERRg transactivation;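 also: hits increase reporter signal over DMSO so potencies reflect activators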
How it was run: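 Exogenous NR-Gal4 chimera activity was assessed in HepG2 cells bearing transfected GAL4-UAS reporters. After 24 h dosing, total RNA underwent RT-PCR, fluorescent primer extension and HpaI digestion before capillary electrophoresis, with gain of signal scored against DMSO.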

[4] = target: Oxysterols receptor LXR-alpha (Homo sapiens) (UniProt Q13133); experiment: ATG_LXRa_TRANS: Attagene TRANS-FACTORIAL HepG2 Assay for human Liver X Receptor alpha (LXRa) (AID 2282980); conditions: HepG2 Attagene TRANS reporter, LXRa transactivation
How it was run: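 HepG2 cells were transiently transfected with multiplexed reporter units driven by chimeric LXRa–GAL4 fusion proteins, then dosed for 24 h. Reporter mRNA was quantified by RT-PCR, fluorescent labelling and capillary electrophoresis; gain of signal fitted against DMSO baseline.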

[5] = target: Oxysterols receptor LXR-beta (Homo sapiens) (UniProt P55055); experiment: ATG_LXRb_TRANS: Attagene TRANS-FACTORIAL HepG2 Assay for human Liver X Receptor beta (LXRb) (AID 2282981); conditions: HepG2 Attagene TRANS GAL4-LXRb reporter, mRNA
How it was run: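 Readout: fluorescent reporter mRNA fragments resolved by capillary electrophoresis after RT-PCR. System: transiently transfected human HepG2, exogenous LXRb-Gal4 chimera driving GAL4-UAS reporter, 24 h dosing. Activity fitted upward against DMSO baseline.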

[6] = target: Hepatocyte nuclear factor 4-alpha (Homo sapiens) (UniProt P41235); experiment: ATG_HNF4a_TRANS: Attagene TRANS-FACTORIAL HepG2 Assay for human Hepatocyte Nuclear Factor 4 alpha (HNF4a) (AID 2282982); conditions: HepG2 HNF4a transactivation reporter, mRNA readout
How it was run: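 Transient MRTU transfection of HepG2, 24 h dosing. Readout: reporter mRNA via RT-PCR + capillary electrophoresis, fluorescence; activity fit upward relative to DMSO control.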

[7] = target: X-box-binding protein 1 (Homo sapiens) (UniProt P17861); experiment: ATG_Xbp1_CIS: Attagene CIS-FACTORIAL HepG2 Assay for human X-box Binding Protein 1 (XBP1) (AID 2282972; active = hit-call score of the fitted dose curve at least 0.9, where 1 is the maximum; inactive = score below 0.9); conditions: HepG2 XBP1 cis-element reporter, Attagene multiplex; actives raise or lower the signal
How it was run: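 Multiplexed cis-reporter readout in transfected HepG2 liver cells. Exposure lasted 24 hours. Activity in either direction was fitted against DMSO as negative control and baseline.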

[8] = ATG_GAL4_TRANS: Attagene TRANS-FACTORIAL HepG2 Assay for GAL4 (Internal Marker) (AID 2282976); conditions: HepG2 Attagene TRANS GAL4 internal marker reporter
How it was run: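 HepG2 cells transiently transfected with multiplexed GAL4-UAS reporter constructs were dosed for 24 h. Reporter mRNA was measured by RT-PCR, 6-FAM primer extension, HpaI digestion and capillary electrophoresis, and gain of signal was fitted relative to DMSO.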

[9] = target: Bile acid receptor (Homo sapiens) (UniProt Q96RI1); experiment: ATG_FXR_TRANS: Attagene TRANS-FACTORIAL HepG2 Assay for Farnesoid X Receptor (FXR) (AID 2282979); conditions: HepG2 Attagene TRANS FXR-GAL4 reporter transcription;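 also: hits raise reporter mRNA above DMSO so AC50 marks FXR activation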
How it was run: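 HepG2 cells transiently transfected with reporter constructs in which a chimeric FXR-GAL4 protein drives a GAL4-UAS reporter; 24 h compound exposure. Reporter mRNA measured by RT-PCR, FAM labelling, HpaI digestion and capillary electrophoresis; gain-of-signal versus DMSO.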

[10] = target: Glucocorticoid receptor (Homo sapiens) (UniProt P04150); experiment: ATG_GR_TRANS: Attagene TRANS-FACTORIAL HepG2 Assay for human Glucocorticoid Receptor (GR) (AID 2282978); conditions: HepG2 Attagene TRANS GR reporter, mRNA transcription;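 also: activators score as hits since higher reporter transcript over DMSO is fitted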
How it was run: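 Fluorescent capillary-electrophoresis quantitation of reporter mRNA is the readout, taken 24 h after dosing human HepG2 cells carrying transiently transfected GAL4-UAS reporter units activated by chimeric NR-GAL4 fusions; activity scored as induction over DMSO.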

Measured: AC50

Sequence of Oxysterols receptor LXR-beta (Homo sapiens) (P55055 whole entry, looked up, the tested form may be a part): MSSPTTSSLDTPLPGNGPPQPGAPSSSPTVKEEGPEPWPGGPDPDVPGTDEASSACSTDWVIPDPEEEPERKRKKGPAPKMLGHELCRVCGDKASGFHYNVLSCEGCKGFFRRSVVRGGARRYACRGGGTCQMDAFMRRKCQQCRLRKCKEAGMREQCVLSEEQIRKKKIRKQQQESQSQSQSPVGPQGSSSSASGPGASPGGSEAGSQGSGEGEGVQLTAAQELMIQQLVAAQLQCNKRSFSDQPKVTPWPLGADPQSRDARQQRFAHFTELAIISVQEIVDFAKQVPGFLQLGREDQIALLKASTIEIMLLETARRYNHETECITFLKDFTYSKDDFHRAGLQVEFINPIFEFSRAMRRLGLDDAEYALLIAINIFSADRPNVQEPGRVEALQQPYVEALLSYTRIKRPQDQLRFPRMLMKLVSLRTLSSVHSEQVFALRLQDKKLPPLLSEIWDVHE
Sequence of X-box-binding protein 1 (Homo sapiens) (P17861 whole entry, looked up): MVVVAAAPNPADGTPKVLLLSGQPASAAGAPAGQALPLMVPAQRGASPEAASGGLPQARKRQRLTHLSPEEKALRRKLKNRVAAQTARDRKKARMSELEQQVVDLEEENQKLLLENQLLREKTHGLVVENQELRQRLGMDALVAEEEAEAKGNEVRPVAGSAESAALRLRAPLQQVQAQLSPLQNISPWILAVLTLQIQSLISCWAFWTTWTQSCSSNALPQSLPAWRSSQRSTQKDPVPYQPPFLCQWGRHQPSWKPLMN
Sequence of Glucocorticoid receptor (Homo sapiens) (P04150 whole entry, looked up, the tested form may be a part): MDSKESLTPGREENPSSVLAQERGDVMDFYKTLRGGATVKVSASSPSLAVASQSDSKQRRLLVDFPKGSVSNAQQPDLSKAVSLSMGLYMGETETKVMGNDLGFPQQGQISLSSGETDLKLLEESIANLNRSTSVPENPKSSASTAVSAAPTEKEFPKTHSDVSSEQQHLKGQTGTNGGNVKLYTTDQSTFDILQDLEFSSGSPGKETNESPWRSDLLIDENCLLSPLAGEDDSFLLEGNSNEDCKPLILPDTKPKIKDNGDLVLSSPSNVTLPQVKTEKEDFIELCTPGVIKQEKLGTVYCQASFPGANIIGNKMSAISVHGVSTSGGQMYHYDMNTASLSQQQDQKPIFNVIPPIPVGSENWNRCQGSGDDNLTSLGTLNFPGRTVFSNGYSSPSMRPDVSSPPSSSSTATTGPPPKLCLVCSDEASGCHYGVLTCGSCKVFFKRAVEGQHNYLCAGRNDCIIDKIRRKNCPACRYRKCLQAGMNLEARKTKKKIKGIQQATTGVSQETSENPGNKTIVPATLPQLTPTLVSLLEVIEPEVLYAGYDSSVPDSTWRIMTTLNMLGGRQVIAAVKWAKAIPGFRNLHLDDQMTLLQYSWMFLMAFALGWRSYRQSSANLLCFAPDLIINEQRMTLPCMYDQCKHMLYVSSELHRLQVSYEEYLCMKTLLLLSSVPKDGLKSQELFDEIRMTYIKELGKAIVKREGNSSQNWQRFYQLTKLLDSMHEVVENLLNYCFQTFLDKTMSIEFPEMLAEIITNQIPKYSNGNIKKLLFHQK
Sequence of Hepatocyte nuclear factor 4-alpha (Homo sapiens) (P41235 whole entry, looked up): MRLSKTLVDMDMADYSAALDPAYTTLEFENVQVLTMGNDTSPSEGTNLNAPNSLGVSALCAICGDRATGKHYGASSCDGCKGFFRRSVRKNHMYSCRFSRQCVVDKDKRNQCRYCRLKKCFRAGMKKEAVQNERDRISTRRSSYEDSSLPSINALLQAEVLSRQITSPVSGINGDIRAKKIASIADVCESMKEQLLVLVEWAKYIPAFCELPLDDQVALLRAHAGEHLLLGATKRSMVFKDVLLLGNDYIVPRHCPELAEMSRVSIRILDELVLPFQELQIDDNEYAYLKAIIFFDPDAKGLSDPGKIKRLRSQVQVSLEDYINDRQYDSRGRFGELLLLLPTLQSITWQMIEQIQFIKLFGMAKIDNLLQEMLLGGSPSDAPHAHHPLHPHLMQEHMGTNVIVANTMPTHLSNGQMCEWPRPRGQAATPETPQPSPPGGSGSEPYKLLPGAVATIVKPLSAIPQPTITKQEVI
Sequence of Bile acid receptor (Homo sapiens) (Q96RI1 whole entry, looked up, the tested form may be a part): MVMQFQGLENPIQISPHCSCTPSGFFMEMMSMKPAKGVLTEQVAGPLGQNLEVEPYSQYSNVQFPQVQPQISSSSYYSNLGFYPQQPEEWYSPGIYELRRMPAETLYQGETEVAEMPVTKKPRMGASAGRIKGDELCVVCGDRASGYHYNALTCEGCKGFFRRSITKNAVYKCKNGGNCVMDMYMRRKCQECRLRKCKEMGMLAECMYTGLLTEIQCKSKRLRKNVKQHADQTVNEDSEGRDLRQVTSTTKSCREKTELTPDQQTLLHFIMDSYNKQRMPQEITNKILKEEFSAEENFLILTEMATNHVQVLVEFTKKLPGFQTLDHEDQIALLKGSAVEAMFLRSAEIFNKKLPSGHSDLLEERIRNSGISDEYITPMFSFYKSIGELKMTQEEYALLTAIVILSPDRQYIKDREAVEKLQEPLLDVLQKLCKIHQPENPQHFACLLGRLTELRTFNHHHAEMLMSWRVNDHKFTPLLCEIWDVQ
Sequence of Estrogen-related receptor gamma (Homo sapiens) (P62508 whole entry, looked up, the tested form may be a part): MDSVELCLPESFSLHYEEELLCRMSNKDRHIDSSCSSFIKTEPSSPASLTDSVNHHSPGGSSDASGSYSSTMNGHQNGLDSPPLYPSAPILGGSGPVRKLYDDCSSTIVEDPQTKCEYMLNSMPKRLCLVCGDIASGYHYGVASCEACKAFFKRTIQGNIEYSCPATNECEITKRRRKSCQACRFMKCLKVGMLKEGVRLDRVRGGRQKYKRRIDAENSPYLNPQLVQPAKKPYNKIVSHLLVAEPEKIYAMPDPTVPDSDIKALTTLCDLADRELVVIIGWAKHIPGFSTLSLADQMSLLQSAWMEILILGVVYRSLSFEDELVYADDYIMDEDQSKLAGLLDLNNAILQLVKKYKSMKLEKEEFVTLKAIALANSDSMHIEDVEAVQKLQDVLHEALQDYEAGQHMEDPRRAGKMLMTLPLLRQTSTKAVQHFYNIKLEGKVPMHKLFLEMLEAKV
Sequence of Steroid hormone receptor ERR1 (Homo sapiens) (P11474 whole entry, looked up, the tested form may be a part): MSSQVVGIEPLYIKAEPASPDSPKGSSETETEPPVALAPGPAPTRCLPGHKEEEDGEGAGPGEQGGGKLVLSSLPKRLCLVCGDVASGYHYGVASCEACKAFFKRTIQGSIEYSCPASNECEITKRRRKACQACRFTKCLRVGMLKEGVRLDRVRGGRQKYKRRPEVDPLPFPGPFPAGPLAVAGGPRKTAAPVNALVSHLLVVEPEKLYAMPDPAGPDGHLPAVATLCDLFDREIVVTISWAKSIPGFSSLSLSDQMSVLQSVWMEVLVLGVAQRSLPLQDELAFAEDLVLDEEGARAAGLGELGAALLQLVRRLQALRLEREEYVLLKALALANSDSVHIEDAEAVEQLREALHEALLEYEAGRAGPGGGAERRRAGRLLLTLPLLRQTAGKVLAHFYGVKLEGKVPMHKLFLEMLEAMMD
Sequence of Oxysterols receptor LXR-alpha (Homo sapiens) (Q13133 whole entry, looked up, the tested form may be a part): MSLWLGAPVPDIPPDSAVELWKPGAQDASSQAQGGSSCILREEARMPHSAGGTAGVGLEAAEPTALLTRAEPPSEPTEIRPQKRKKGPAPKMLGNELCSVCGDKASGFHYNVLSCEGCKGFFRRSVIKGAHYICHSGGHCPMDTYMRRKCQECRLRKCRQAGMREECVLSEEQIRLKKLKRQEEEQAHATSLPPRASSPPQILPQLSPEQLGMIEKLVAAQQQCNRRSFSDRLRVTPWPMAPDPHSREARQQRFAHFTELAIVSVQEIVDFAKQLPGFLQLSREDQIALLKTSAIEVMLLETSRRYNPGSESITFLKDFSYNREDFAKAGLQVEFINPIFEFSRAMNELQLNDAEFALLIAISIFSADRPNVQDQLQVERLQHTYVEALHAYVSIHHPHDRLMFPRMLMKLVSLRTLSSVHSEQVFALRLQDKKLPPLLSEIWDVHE

COP(=S)(OC)Oc1ccc(S(=O)(=O)N(C)C)cc1
inactive: [1] | [2] | [3] | [4] | [5] | [6]

CCSC(C)CC1CC(=O)C(C(CC)=NOC/C=C/Cl)=C(O)C1 (stereo unspecified)
inactive: [1] | [7] | [2] | [3] | [4]

CCOP(=S)(OCC)SCCS(=O)(=O)CC
inactive: [1] | [7] | [2] | [3] | [4] | [5]

CCC[CH2][Sn]([Cl])([Cl])[Cl]
inactive: [1] | [2] | [8] | [3] | [9] | [6]

CC(=O)c1cc(C(C)(C)C)cc2c1CCC2(C)C
inactive: [1] | [4] | [5]
active: [7] 75.2 µM

C=CC#N
inactive: [1] | [8] | [4]

c1ccc(N=NNc2ccccc2)cc1
inactive: [1] | [3] | [4] | [6]

Nc1cccc(Cl)c1
inactive: [1] | [3] | [5]

COc1cc(-c2ccc(N)c(OC)c2)ccc1N
inactive: [1] | [3] | [5] | [6]
active: [7] 27.7 µM and 33.6 µM

NNC(=S)NN
inactive: [1] | [7] | [2] | [8] | [5]

COc1ccc(C=O)cc1OC
inactive: [1] | [7] | [5] | [6]

CC(=O)C=C(C)C
inactive: [1] | [7] | [8] | [3] | [5]

CCC(C)(C)c1ccc(O)c(C(C)(C)CC)c1
active: [4] 9.67 µM | [5] 23.6 µM
inactive: [1] | [7] | [6]

C[C@]12CCC(=O)C[C@@H]1CC[C@@H]1[C@@H]2CC[C@]2(C)[C@@H](O)CC[C@@H]12
inactive: [1] | [7] | [4] | [5]

COP(=O)(OC)OC
inactive: [1] | [7] | [3] | [4] | [5] | [6]

CC(C)c1ccc(CO)cc1
inactive: [1] | [7] | [2] | [4]

CCN1CCC2(CC1)COc1cc3c(cc12)N(C(=O)c1ccc(-c2ccc(-c4nnc(C)o4)cc2C)cc1)CC3
inactive: [1] | [7] | [8] | [9] | [4]
active: [5] 1.01 µM

O=C1C2(Cl)C3(Cl)C4(Cl)C(Cl)(Cl)C5(Cl)C3(Cl)C1(Cl)C5(Cl)C24Cl (stereo unspecified)
not listed: [7] | [9] | [10]
inactive: all other assays above

COP(=S)(OC)Oc1c(Cl)cc(C)cc1Cl
inactive: [1] | [7] | [8] | [5]

CC(C#N)CCC#N (stereo unspecified)
inactive: [1] | [7] | [2] | [5] | [6]

CCN(CC)C(=O)Cl
inactive: [1] | [7] | [8] | [3] | [5] | [6]

CC(=O)[O][Hg][c]1ccccc1
active: [7] 3.71 µM
inactive: [1] | [4] | [5]

NC(=O)O
not listed: [9] | [10]
inactive: all other assays above

CN(C)P(=O)(N(C)C)N(C)C
not listed: [2] | [9] | [10]
inactive: all other assays above

CCOC(=O)CP(=O)(OCC)OCC
inactive: [1] | [7] | [2] | [8] | [4] | [6]

O=c1[nH]c(=O)[nH]c(=O)[nH]1
not listed: [9] | [10]
inactive: all other assays above

O=C1C(Cl)=C(Cl)C(=O)c2ccccc21
not listed: [5] | [6] | [9]
inactive: all other assays above

COC[C@H](C)N(C(=O)CCl)c1c(C)csc1C
inactive: [1] | [7] | [5]

BrCCBr
not listed: [6] | [9]
inactive: all other assays above

Cl/C=C\C[N+]12CN3CN(CN(C3)C1)C2
inactive: [1] | [7] | [5] | [6]

O=[N+]([O-])c1ccc(O)c([N+](=O)[O-])c1
inactive: [1] | [3] | [4] | [5]

O=C(c1ccccc1)C(Cl)Cl
active: [7] 25.1 µM
not listed: [4] | [8] | [10]
inactive: all other assays above

COc1cccc(C=O)c1
inactive: [1] | [7] | [2] | [8] | [3] | [6]

CCCCOCCOC(C)=O
inactive: [1] | [7] | [2] | [8] | [4]

Nc1ccc(Cl)cc1C(=O)c1ccccc1
inactive: [1] | [7] | [2] | [8] | [10]

CC1(C)CCC(Cc2ccc(Cl)cc2)C1(O)Cn1cncn1 (stereo unspecified)
inactive: [1] | [7] | [2] | [8] | [4] | [5]
